In assay [1] the target is Platelet-derived growth factor receptor beta (Homo sapiens) (UniProt P09619). To be noted: at 1 µM.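 Note: each value is a mean percent inhibition.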
Assay [2] has as its target Tyrosine-protein kinase FRK (Homo sapiens) (UniProt P42685). To be noted: at 0.1 µM.
Assay [3] shares this target. To be noted: at 1 µM.
Assay [4] deals with Protein-tyrosine kinase 2-beta (Homo sapiens) (UniProt Q14289). To be noted: at 0.1 µM.
Assay [5] has the same target. To be noted: at 1 µM.
The target of assay [6] is Proto-oncogene tyrosine-protein kinase receptor Ret (Homo sapiens) (UniProt P07949). As to conditions: at 0.1 µM.
The target is the same in assay [7]. To be noted: at 1 µM.
Assay [8] concerns Proto-oncogene tyrosine-protein kinase receptor Ret (Homo sapiens), P07949 [V804L]. To be noted: at 0.1 µM.
Assay [9] has the same test system. As to conditions: at 1 µM.
For assay [10], the system named is Proto-oncogene tyrosine-protein kinase receptor Ret (Homo sapiens), P07949 [Y791F]. To be noted: at 0.1 µM.

The structures appear in SMILES notation.

Chain of Proto-oncogene tyrosine-protein kinase receptor Ret (Homo sapiens), P07949 [Y791F] (P07949 whole entry Y791F): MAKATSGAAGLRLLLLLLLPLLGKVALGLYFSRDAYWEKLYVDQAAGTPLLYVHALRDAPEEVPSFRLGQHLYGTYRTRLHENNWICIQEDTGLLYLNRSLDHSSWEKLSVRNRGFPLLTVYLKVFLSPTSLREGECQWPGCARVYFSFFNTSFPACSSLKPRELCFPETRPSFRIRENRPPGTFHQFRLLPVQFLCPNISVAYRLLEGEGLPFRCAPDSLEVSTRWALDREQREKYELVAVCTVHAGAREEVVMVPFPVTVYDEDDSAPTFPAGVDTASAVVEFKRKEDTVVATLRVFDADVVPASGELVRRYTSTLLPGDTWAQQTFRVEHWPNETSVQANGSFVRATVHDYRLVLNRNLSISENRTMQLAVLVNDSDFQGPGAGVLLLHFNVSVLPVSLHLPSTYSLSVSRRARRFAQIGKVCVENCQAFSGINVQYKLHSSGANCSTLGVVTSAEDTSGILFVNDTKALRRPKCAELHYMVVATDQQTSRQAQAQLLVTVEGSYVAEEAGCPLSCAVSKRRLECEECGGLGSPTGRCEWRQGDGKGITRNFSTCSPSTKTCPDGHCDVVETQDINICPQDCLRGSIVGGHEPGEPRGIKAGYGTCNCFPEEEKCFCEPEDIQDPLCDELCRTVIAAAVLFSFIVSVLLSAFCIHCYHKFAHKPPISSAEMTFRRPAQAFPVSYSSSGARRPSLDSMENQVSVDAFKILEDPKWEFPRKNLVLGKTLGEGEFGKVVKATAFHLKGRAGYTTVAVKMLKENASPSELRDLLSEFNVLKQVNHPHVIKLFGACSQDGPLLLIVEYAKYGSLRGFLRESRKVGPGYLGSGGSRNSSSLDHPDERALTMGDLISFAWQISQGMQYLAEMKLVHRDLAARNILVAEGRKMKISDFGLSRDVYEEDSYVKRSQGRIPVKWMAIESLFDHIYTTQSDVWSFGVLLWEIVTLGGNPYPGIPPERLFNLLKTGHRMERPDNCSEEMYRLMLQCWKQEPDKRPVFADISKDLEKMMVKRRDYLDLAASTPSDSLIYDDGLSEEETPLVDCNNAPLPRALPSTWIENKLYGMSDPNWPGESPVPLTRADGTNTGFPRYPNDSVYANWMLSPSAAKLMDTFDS
Chain of Protein-tyrosine kinase 2-beta (Homo sapiens) (Q14289 whole entry, looked up): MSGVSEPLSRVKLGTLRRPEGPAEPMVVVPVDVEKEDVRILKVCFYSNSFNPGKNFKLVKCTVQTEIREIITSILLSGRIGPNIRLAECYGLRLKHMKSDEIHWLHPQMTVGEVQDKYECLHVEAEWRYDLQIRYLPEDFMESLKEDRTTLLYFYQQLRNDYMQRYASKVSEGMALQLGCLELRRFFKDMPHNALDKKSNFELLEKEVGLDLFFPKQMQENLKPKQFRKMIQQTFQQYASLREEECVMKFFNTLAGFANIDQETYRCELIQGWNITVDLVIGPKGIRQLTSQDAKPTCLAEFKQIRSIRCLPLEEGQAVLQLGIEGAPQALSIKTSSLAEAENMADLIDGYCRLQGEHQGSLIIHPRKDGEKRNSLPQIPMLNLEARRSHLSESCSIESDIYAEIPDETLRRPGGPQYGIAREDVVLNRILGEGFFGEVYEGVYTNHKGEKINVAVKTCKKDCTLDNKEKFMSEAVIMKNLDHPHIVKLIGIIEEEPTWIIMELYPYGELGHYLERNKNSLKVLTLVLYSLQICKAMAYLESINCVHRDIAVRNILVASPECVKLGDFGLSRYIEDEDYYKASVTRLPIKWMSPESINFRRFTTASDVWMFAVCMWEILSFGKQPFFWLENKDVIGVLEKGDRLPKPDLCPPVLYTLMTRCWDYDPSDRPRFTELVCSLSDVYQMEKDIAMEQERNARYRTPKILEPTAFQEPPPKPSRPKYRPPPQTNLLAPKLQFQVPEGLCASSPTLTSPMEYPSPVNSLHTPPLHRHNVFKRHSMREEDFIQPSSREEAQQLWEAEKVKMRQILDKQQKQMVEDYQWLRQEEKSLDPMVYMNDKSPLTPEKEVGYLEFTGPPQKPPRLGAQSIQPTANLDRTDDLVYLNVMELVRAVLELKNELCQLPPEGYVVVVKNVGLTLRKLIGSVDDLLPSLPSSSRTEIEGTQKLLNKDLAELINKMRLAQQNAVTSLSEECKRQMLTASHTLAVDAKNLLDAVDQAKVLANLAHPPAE
Chain of Proto-oncogene tyrosine-protein kinase receptor Ret (Homo sapiens), P07949 [V804L] (P07949 whole entry V804L): as the sequence (P07949 whole entry Y791F) above, with F791Y, V804L counted along it
Chain of Platelet-derived growth factor receptor beta (Homo sapiens) (P09619 whole entry): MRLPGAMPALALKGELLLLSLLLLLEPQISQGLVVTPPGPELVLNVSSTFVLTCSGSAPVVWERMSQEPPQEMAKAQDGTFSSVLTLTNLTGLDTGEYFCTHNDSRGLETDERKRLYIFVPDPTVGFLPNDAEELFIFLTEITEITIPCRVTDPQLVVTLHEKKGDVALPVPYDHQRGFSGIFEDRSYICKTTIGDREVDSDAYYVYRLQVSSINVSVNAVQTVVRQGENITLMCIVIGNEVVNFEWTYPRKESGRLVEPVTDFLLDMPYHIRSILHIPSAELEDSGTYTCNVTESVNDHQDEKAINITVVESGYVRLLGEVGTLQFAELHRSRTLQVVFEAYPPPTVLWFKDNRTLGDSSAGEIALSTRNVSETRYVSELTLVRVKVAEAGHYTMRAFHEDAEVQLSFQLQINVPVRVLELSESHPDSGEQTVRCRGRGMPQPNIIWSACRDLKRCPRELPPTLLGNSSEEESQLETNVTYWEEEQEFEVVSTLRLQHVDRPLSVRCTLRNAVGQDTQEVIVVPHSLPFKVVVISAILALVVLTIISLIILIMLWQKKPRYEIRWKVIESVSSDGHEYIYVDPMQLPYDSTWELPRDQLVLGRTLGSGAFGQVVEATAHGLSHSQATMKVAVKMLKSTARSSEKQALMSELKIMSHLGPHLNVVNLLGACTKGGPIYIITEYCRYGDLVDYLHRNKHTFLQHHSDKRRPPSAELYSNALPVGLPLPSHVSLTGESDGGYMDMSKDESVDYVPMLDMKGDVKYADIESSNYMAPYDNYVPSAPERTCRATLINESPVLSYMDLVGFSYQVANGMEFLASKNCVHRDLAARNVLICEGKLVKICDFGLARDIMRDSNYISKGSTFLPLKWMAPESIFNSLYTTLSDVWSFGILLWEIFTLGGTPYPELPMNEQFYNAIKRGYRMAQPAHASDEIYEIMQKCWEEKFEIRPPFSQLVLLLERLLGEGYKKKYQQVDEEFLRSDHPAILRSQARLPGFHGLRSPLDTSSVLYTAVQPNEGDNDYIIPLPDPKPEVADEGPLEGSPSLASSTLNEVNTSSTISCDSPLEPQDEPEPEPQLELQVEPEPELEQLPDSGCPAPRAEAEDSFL
Chain of Tyrosine-protein kinase FRK (Homo sapiens) (P42685 whole entry): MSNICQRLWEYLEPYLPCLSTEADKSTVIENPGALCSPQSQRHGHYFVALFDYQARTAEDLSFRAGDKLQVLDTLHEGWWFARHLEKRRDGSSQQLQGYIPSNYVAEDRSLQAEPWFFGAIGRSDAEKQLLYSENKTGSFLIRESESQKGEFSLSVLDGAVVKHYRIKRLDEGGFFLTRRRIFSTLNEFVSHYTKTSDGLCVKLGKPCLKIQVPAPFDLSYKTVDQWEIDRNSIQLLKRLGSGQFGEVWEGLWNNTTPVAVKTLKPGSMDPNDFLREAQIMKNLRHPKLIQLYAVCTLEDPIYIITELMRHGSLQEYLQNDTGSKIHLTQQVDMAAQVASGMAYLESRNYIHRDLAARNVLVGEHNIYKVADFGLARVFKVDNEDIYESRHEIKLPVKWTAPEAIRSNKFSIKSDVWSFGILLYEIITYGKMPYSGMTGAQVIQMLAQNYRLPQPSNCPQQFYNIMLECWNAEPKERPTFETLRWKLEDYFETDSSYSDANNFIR
Chain of Proto-oncogene tyrosine-protein kinase receptor Ret (Homo sapiens) (P07949 whole entry): as the sequence (P07949 whole entry Y791F) above, with F791Y counted along it

Consider `Cc1ccc(Nc2ccnc(Nc3cccc(C(N)=O)c3)n2)cc1O`, for which the inhibition stood at 79.7% in [1]; 48.6% in assay [2]; 87.6% in assay [3]; 9.71% in assay [4]; 47.8% in assay [5]; 73.5% in assay [6]. For the same compound, the inhibition in assay [7] is 85.7%; in assay [8] it was 11.7%; in assay [9] it was 49.7%; in [10], 74.6%.
Regarding `COc1cccc(-n2ncc3c(N/N=C/c4ccc(C)cc4)ncnc32)c1`, the inhibition in assay [1] is 21.1%; in [2], 2.86%; in assay [3] it was 5.6%; in [4], 4.06%; in assay [5], 15.8%; in [6], 3%. The inhibition in assay [7] stood at 11.5%; in [8], 3.72%; in [9], 10.2%; in assay [10] it was 4.38%.
Regarding `COc1cc2ncnc(Nc3ccc4c(cnn4Cc4ccccc4)c3)c2cc1OC`, the inhibition in [1] came to 6.26%; in [2], 1.94%; in assay [3], 6.16%; in assay [4], 6.05%; in assay [5], 9.57%; in [6], 8.77%. The inhibition amounted to 28.6% in assay [7], 3.73% in [8], 9.3% in assay [9] and 9.71% in assay [10].
`CCOc1nccc2c1nc(-c1nonc1N)n2CC`: the inhibition was 20.2% in assay [1]; 1.66% in assay [2]; -0.64% in assay [3]; 5.11% in [4]; 7.29% in assay [5]; 5.47% in [6]. Also, the inhibition was found to be 12.3% in assay [7], 8.5% in [8], 20.2% in assay [9] and 9.76% in assay [10].
Consider `O=C1Nc2ccccc2/C1=C/Nc1ccc2[nH]c(=O)[nH]c2c1`, for which the inhibition was determined as 56.7% in [1]; 6.33% in assay [2]; 8.07% in assay [3]; 20.6% in assay [4]; 46.4% in [5]; 23.7% in assay [6]. Also, the inhibition in [7] worked out at 61.3%; in [8], 32.4%; in [9] it was 75.4%; in [10], 25.8%.
For `CS(=O)(=O)Nc1cccc(-c2ccc3c(NC(=O)C4CC4)n[nH]c3c2)c1`, the inhibition was 7.8% in assay [1]; 0.86% in assay [2]; 0.42% in [3]; 2.77% in [4]; 3.01% in [5]; -0.07% in assay [6]. The inhibition in assay [7] was 15.4%; in assay [8], -3.08%; in assay [9], -1.31%; in [10], 1.94%.
Regarding `Nc1nccc(C#Cc2cncnc2Nc2ccc(OCc3cccc(F)c3)c(Cl)c2)n1`, the inhibition in [1] is 11.6%; in assay [2] it was 2.59%; in [3], 0.85%; in assay [4] it was 8.24%; in assay [5] it was 14.2%; in [6], 1.17%. In addition, the inhibition in assay [7] was 5.76%; in [8] it was 10.1%; in [9] it was 15%; in [10] it was 4.88%.
With `CN(C)C(=O)O[C@@H]1CN[C@@H](C#Cc2cc3ncnc(Nc4ccc(OCc5cccc(F)c5)c(Cl)c4)c3s2)C1`, the inhibition in assay [1] was 9.98%; in [2], 0.71%; in [3] it was 2.18%; in [4], -3.27%; in assay [5], 3.14%; in [6], 3.72%. Moreover, the inhibition in assay [7] was 4.94%; in assay [8], 0.31%; in assay [9], -0.74%; in assay [10], 3.85%.
As to `COc1ccc(-c2nn3ncccc3c2-c2ccnc(Nc3cccc(C(F)(F)F)c3)n2)cc1`, the inhibition in assay [1] was 5.95%; in [2], 1.12%; in assay [3] it was 2.91%; in assay [4], 6.13%; in assay [5], 6.4%; in [6] it was 2.63%. Moreover, the inhibition was found to be 2.06% in assay [8], 3.74% in [9] and 3.38% in assay [10].
Consider `N#Cc1c(NC(=O)c2ccccc2F)sc2c1CCCC2`, for which the inhibition is 3.62% in assay [1]; -0.85% in assay [2]; -1.09% in assay [3]; -8.67% in assay [5]; -2% in assay [6]; 3.21% in assay [7]. Also, the inhibition was 0.24% in assay [8], 2.29% in assay [9] and -0.3% in [10].
Take `CCS(=O)(=O)c1ccc(OC)c(Nc2nccc(N(C)c3ccc4c(C)n[nH]c4c3)n2)c1`: the inhibition in assay [1] amounted to 70.9%; in [2] it was 20.6%; in assay [3] it was 70.2%; in assay [4], 4%; in [5], 19%; in assay [6], 64.8%. Besides, the inhibition in [7] was determined as 83.5%; in assay [8], 4.04%; in assay [9], 8.57%; in assay [10] it was 58.1%.
Consider `CN(c1ccc(NC(=O)Nc2ccc(OC(F)(F)F)cc2)cc1)c1ccnc(Nc2cccc(S(N)(=O)=O)c2)n1`, for which the inhibition stood at 82.1% in assay [1]; 5.62% in assay [2]; 40.9% in assay [3]; 5.52% in assay [4]; 59% in assay [5]; 79.8% in [6]. The inhibition in [7] came out at 72%; in assay [8], 53.8%; in assay [9], 86.4%; in assay [10] it was 67.4%.
Turning to `COc1cc(Nc2nccc(-c3cnn4ncccc34)n2)cc(OC)c1`, the inhibition was determined as 84.5% in assay [1]; 1.76% in [2]; 5.05% in [3]; 38.9% in assay [4]; 95.9% in assay [5]; 9.58% in assay [6]. Besides, the inhibition in [7] stood at 25.4%; in assay [8], 6.17%; in assay [9], 33.5%; in assay [10] it was 4.62%.
Turning to `FC(F)(F)c1ccc(-c2nn3ncccc3c2-c2ccnc(Nc3ccc4c(c3)OCCO4)n2)cc1`, the inhibition was determined as 17.4% in assay [1]; 1.38% in assay [2]; 2.35% in [3]; 2.83% in assay [4]; 1.96% in [5]; 8.08% in assay [6]. The inhibition worked out at 29.2% in [7], 9.12% in assay [8], 14.3% in assay [9] and 8.67% in [10].
On to `COC(=O)c1cncc(/C=C/c2c(C)cc(O)cc2C)c1`, for which the inhibition in assay [1] was 36.7%; in assay [2], 2.26%; in assay [3], 6.54%; in assay [4] it was 9.3%; in assay [5], 10.1%; in assay [6] it was 2.45%. Also, the inhibition in assay [7] came to 5.3%; in [8] it was 2.74%; in [9], 7.8%; in [10], 0.65%.
In the case of `CCn1c(-c2nonc2N)nc2c(C#CC(C)(C)O)nc(OCCNC)cc21`, the inhibition in [1] was determined as 24.2%; in assay [2] it was 3.46%; in assay [3], 3.09%; in [4] it was 8.7%; in assay [5], 10.6%; in assay [6], 8.91%. The inhibition in [7] is 23.6%; in [8], 2.4%; in assay [9] it was 4.07%; in [10], 7.43%.
For `CC(C)c1ccc2c(c1)NC(=O)/C2=N/Nc1ccc(S(N)(=O)=O)cc1`, the inhibition was 29.8% in [1]; -0.9% in [2]; 2.77% in [3]; 8.25% in assay [6]; 34% in [7]; 1.58% in [8]. Also, the inhibition was determined as 6.41% in assay [9] and 4.75% in assay [10].

The values above are taken from ChEMBL document CHEMBL1961873, “Compounds: GSK PKIS; Assays: Nanosyn kinase panel” (2012).
